Shown is part of a subset that was picked to be rich in hits.
ST2 inh: IL1RL1 inhibition; Q01638; AlphaLISA ST2-Fc/biotin-IL-33 interaction, 1 h; inhibition, % for hits at 17 µM; 78,000 tested, 2.3% active; AID 1259354; in the data active = inhibition above about 30%
Target sequence (Q01638 whole entry, looked up): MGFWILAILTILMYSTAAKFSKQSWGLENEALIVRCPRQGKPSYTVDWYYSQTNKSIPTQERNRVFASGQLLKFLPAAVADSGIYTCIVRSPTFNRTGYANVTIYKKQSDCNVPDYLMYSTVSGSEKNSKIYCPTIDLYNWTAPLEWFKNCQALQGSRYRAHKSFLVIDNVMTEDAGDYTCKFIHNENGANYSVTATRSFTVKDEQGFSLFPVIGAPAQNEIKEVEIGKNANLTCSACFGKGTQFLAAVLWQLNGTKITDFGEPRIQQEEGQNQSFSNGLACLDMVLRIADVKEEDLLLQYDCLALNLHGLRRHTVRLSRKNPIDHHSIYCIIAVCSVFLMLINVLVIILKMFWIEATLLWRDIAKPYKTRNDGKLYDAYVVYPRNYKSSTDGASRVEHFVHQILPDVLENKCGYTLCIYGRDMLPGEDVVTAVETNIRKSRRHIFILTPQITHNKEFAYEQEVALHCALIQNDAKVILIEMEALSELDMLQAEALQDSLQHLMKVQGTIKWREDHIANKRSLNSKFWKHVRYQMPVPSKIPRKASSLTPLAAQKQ
Each line names hits and unclear results; the compound was inactive in the other large screens.

Cc1ccc(NC(=O)CN2C(=O)CC(c3ccccc3)=Nc3ccccc32)cc1	none
CCN(CC)CCNC(=O)c1cc2cc3cc(OC)ccc3nc2s1	none
O=C1c2ccccc2C(=O)C1c1ccc(-c2ccccc2)cc1	none
CCOc1ccc(CC(=O)Nc2cc(N3CCCS3(=O)=O)ccc2OC)cc1	none
CCOc1ccc(NC(=O)c2ccccc2F)cc1	none
NS(=O)(=O)c1ccc(N=Cc2ccc(Br)cc2)cc1	none
Cc1n[nH]c(C)c1CCCOc1ccccc1F	none
O=C1Nc2ccc(Br)cc2C(=O)N2CCN(C(=O)c3cccc(F)c3)C[C@H]12	ST2 inh 37%
Cc1ccc(NC(=O)COc2c(C)ccc(C)c2C)c([N+](=O)[O-])c1	ST2 inh 33%
COCCCNC(=O)c1c(NC(=O)c2ccco2)sc2c1CCCC2	none
COc1ccc(C2SCCN2S(=O)(=O)c2cccc(C(F)(F)F)c2)cc1[N+](=O)[O-] (configuration not stated)	none
CCOC(=O)c1c(NC(=O)c2cc3ccccc3oc2=O)sc2c1CCN(CC)C2	ST2 inh 33%
COC(=O)CCCC(=O)N1CCCC(CNC(=O)c2cc(OC)cc(OC)c2)C1 (configuration not stated)	none
CCCSc1oc(-c2cccs2)nc1S(=O)(=O)c1ccccc1	none
CCN1CCc2c(sc(NC(=O)c3ccc(C)c(C)c3)c2C(=O)OC)C1	none
COc1ccc(C2C3=C(CC(C)(C)CC3=O)Nc3nc(SCc4ccccc4)nn32)cc1 (configuration not stated)	none
CC1CCC2C(C1)c1sc(=O)[nH]c1SC2(C)C (configuration not stated)	none
Cn1c(CNc2ccc(C(=O)O)cc2)c(C#N)c2ccccc21	none
Cc1ccc(C2OC(=O)c3ccccc32)cc1Cl (configuration not stated)	none
COc1ccc(OC)c(N2C(=O)C3CCCCC3C2=O)c1 (configuration not stated)	none
COc1cc(/C=C2\SC(c3ccc(C)cc3)=NC2=O)cc(OC)c1O	ST2 inh 80%
COc1ccc2nc(SCCc3ccccc3)nc(C)c2c1	none
CCOC(=O)CNC(=O)N1CCC2(CCCN(CC3CC3)C2=O)C1 (configuration not stated)	none
COc1ccc(C2CC(c3ccc(F)cc3)n3nc(N)nc3N2)cc1 (configuration not stated)	none
O=C(O)c1ccc(CN2Cc3[nH]cnc3C[C@H]2c2nc(-c3cccc([N+](=O)[O-])c3)no2)cc1	none
CC(C)c1nnc2sc(CCc3cccnc3)nn12	none
CCOC(=O)c1nn(CCC(C)C)c2c1CN(C(=O)c1nn(C)c(=O)c3ccccc13)CC2	none
COc1ccc(/C=C/C(=O)Nc2ncc(S(=O)(=O)c3ccc([N+](=O)[O-])cc3)s2)cc1OC	none
CCOCCCNS(=O)(=O)c1ccc(OCC)c2ncccc12	none
CC(C)C(C(=O)Nc1cccc(C(F)(F)F)c1)N1C(=O)c2ccccc2C1=O (configuration not stated)	none
O=C(COc1ccc(Br)cc1)N1CCCC1	none
O=C(c1ccc([N+](=O)[O-])cc1Cl)N(Cc1ccccc1)Cc1ccccc1	ST2 inh 38%
Cc1cc(Cl)ccc1OC(C)C(=O)Nc1c(Cl)cccc1Cl (configuration not stated)	none
O=C(C1CCC(=O)N(C2CCCCCC2)C1)N1CC=C(c2ccccc2)CC1 (configuration not stated)	none
CC1=CC(=O)C=C(C)C1=NOC(=O)/C=C\c1ccccc1	ST2 inh 35%
COc1ccc(OCCOc2cccc(C=O)c2)cc1	none
COc1ccc(C2C3=C(CCCC3=O)NC3=C2C(=O)c2ccccc23)cc1 (configuration not stated)	none
CCC(C)N(Cc1cccnc1)C(=O)c1cc(C)nn1CC (configuration not stated)	none
COc1ccc(-c2cc(C(=O)Nc3sc4c(c3C#N)CCCC4)no2)cc1	none
COc1ccccc1C1C(Oc2ccccc2C)C(=O)N1c1cccc([N+](=O)[O-])c1 (configuration not stated)	ST2 inh 33%
CC(C)Oc1cccc(C(=O)Nc2cc(-c3nc4ncccc4o3)ccc2Cl)c1	none
COc1cccc(CN2CCC(C(=O)NC3CCCCCC3)CC2)c1	none
CC(C)CCN1CC(C(=O)NC2CCCCC2)CC1=O (configuration not stated)	none
N#CC1=C(N)Oc2n[nH]c(-c3ccccc3)c2C1c1ccc(Br)cc1 (configuration not stated)	none
N#Cc1nc(COc2ccccc2F)oc1N1CCCC1	ST2 inh 53%
Cc1nccn1-c1c2c(c(C#N)c3nc4ccccc4n13)CCC2	none
CC1CCN(Cc2cc(Cn3ccnc3)c3cccnc3c2O)CC1	ST2 inh 51%
Cc1cc(C)nc(SCc2nc3ccccc3n2Cc2ccccc2)n1	none
COc1ccc([N+](=O)[O-])cc1NCN1C(=O)NC(C)(C)C1=O	none
O=C1NN(c2cc(Cl)cc(Cl)c2)C(=O)/C1=C\c1cccn1-c1ccc([N+](=O)[O-])cc1	none
O=C(Nc1c(-c2ccc(F)cc2)nc2ccccn12)C1CC1	none
COc1ccc(-n2c(O)c(C=Nc3ccc(OC)c(OC)c3)c3ccccc3c2=O)cc1	none
COC(=O)c1c(NC(=O)COc2ccc(C(C)(C)C)cc2)sc2c1CCC2	none
CNc1ccc(-c2noc([C@@H]3CCCN3Cc3ccc(Cl)cc3)n2)cn1	none
O=C(c1ccc(F)cc1)N1CCN=C1SCc1cccnc1	none
CC1CC(C)CN(CCCNC(=O)C2CCN(S(C)(=O)=O)CC2)C1 (configuration not stated)	none
CC1(C)Cc2nc3sc4c(=O)[nH]cnc4c3cc2CS1	ST2 inh 80%
CCOC(=O)c1c(-c2ccccc2)oc2cc(Br)c(OCC#N)cc12	none
O=C1c2cccc([N+](=O)[O-])c2C(=O)N1c1nc(-c2ccccc2)cs1	none
CCS(=O)(=O)N1CCN(c2c(Cl)cccc2[N+](=O)[O-])CC1	none
CCOc1ccc(N=C2S/C(=C\c3ccc(N(C)C)cc3)C(=O)N2CC)cc1	ST2 inh 56%
O=C(c1cccnn1)N1CCCC(CCc2ccccc2C(F)(F)F)C1 (configuration not stated)	none
C=C(C)CN(CC)C(=O)c1cn(C)c2ccc(C)cc2c1=O	none
CC1(C)CC(=O)C2=C(C1)Nc1cc(C(=O)c3ccccc3)ccc1NC2c1cccnc1 (configuration not stated)	ST2 inh 33%
COc1ccc(-c2nn(-c3ccccc3)cc2CN(C)Cc2cnccn2)c(F)c1	none
O=C(CC(c1ccccc1)c1ccc2c(c1)OCO2)NCCc1cscn1 (configuration not stated)	none
Cc1ccc(OCC(=O)Nc2cc(-c3nc4ncccc4o3)ccc2Cl)cc1C	ST2 inh 30%
COc1ccc(/C=C/C(=O)Nc2ccccc2C(=O)O)cc1OC	none
O=C1CC(Nc2ccccc2)C(=O)N1c1ccc(Br)cc1 (configuration not stated)	none
OC(COc1ccccc1)Cn1ccnc1 (configuration not stated)	none
COc1cc(/C=C2/OC(=O)c3c2cc(C)[nH]c3=O)ccc1O	none
COc1ccccc1NC(=O)c1ccc(OCc2ccccc2)cc1	none
O=C(CN1C(=O)c2ccccc2C1=O)Nc1nc(-c2ccncc2)cs1	ST2 inh 36%
CCN(CCN(C)C)Cc1ccc(Cl)cc1	none
C[C@@H]1O[C@@H](O[C@H]2[C@H](Oc3cc(O)c4c(c3)OC(c3ccc(O)cc3)CC4=O)O[C@H](COC(=O)CC(C)(O)CC(=O)O)[C@@H](O)[C@@H]2O)[C@H](O)[C@H](O)[C@H]1O (some centres not stated)	none
Cc1ccc(S(=O)(=O)N2CN3CN(C2)CN(S(=O)(=O)c2ccc(C)cc2)C3)cc1	ST2 inh 46.0%
CC(=O)Nc1cccc(-c2nccc(CCC(F)(F)F)n2)c1	none
